D1 antagonist = Antagonist of Human D 1 Dopamine Receptor: qHTS | D(1A) dopamine receptor (Homo sapiens), P21728 | HEK293 TREx D1 cells, calcium flux, dopamine EC80; stronger effect = lower value | activity change, negative = inhibition, % at 10 µM | actives 3.2% (n = 360,000) | AID 504652, 2011; in the data active = activity change below about -30%; also: % is scaled to controls: 0 for no effect and ±100 for the full control effect
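Cells carrying a force-coupled, tetracycline-inducible human D1 receptor report calcium flux. Each well gets a 10 s baseline, compound with 180 s monitoring, then an EC80 dopamine stimulus with a second 180 s kinetic read.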
TRHR ag = qHTS for Small Molecule Agonists and Allosteric Enhancers of Human TRH Receptor: Primary Screen for Agonists. AID 493084, 2011. Thyrotropin-releasing hormone receptor (Homo sapiens), P34981. actives 0.18% (n = 360,000). activation, % at 2 µM. TRHR cells, calcium flux fluo-8, FDSS agonist mode; also: 0% is about no effect
Target sequence (P34981 whole entry, looked up): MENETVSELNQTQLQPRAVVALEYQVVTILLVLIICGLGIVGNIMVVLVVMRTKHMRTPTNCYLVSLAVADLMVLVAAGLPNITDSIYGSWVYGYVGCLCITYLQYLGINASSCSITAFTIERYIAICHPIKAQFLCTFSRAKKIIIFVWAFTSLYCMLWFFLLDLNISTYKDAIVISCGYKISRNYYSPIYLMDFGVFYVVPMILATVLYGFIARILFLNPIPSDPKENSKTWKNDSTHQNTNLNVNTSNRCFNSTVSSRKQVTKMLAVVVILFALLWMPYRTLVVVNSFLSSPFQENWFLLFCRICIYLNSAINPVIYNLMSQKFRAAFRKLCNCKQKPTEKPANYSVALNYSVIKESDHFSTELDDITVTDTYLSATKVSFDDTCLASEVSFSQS
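TRHR-expressing cells loaded with fluo-8 calcium dye; 23 nL library compound pin-transferred, kinetic FDSS fluorescence (Ex 480/Em 530) recorded about 180 s for agonist-induced calcium release, before a 10 nM TRH EC20 addition for potentiator mode.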
D1 PAM = Potentiators of Human D1 Dopamine Receptor: qHTS; HEK293 TREx D1 cells, calcium flux, dopamine EC20 potentiation; potentiation, % at 10 µM; D(1A) dopamine receptor (Homo sapiens), P21728; actives 0.036% (n = 360,000); in the data active = potentiation above about 30%; also: 0% is about no effect
TRHR PAM = qHTS for Small Molecule Agonists and Allosteric Enhancers of Human TRH Receptor: Primary Screen for Enhancers; actives 0.66% (n = 360,000); TRHR cells, fluo-8 calcium fluorescence, EC20 TRH enhancement; enhancement, % at 2 µM; AID 493056, 2011; in the data active = enhancement above about 30%; also: 0% is about no effect
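Enhancer read-out: after compound pinning and an initial kinetic agonist-mode read, an EC20 of TRH (10 nM final) was injected and fluo-8 calcium signal (Ex 480/Em 530) followed at 1 s/cycle for 100 cycles in TRHR-expressing cells.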
D1 ag = Allosteric Agonists of the Human D1 Dopamine Receptor: qHTS | D(1A) dopamine receptor (Homo sapiens), P21728 | HEK293 T-REx D1 cells, calcium flux, agonist mode | activation, % at 2 µM | actives 1% (n = 360,000) | AID 504660, 2011; also: 0% is about no effect
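Agonism was scored from calcium flux recorded over 180 s (1 read/s) after pintool compound addition, following a 10-cycle baseline. Cells were inducible force-coupled HEK293 TREx D1, plated overnight at 30 C and loaded with no-wash calcium dye.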
The depositor's hits bear a star; ! = not active in a repeat. Most compounds without a hit are left out; they make up all but 4.7% or so of the library. Rule as the data show it, unless noted: active = activation above about 30%; inactive = the rest.

SMILES	D1 antagonist	TRHR ag	D1 PAM	TRHR PAM	D1 ag
O=c1[nH]c(-c2ccccn2)nc2sc(-c3ccccc3)cc12	-30.7*	1.2	3.1	0.8	7.3
COc1ccc(-c2cc3nc(C)cc(N)n3n2)cc1	-4.6	-0.2	-2.7	30.0*	0.9
O=C(CCl)Nc1ccccc1C(=O)NCc1ccccc1	-18.2	-0.3	-6.8	33.5*	2.8
COc1cc(C(=O)N/N=C(\c2ccccc2)c2ccccn2)cc(OC)c1OC	-10.4	0.1	-7.5	4.0	-0.3
CCn1c(C(=O)NCc2ccc(F)cc2)cc2oc3ccccc3c21	3.8	-0.7	-2.4	0.2	-0.9
O=C(COc1cccc2c1CCN(Cc1ccccc1F)C2=O)N1CCOCC1	-15.9	0.0	-3.9	-15.9	-0.5
Clc1ccc(OCCCNCc2ccccc2)c(Br)c1	-3.9	-0.7	-7.8	5.0	92.8*
CCN(Cc1ccc(OC)c(F)c1)C(=O)/C=C/c1ccc(S(=O)(=O)N2CCOCC2)cc1	-41.1*	-1.4	-5.6	2.4	6.5
CCOc1ccc2nc(N(CCN(C)C)C(=O)c3cc4ccccc4cc3OC)sc2c1	1.5	0.3	-4.7	-0.6	4.8
N#C/C(=C/c1ccc(N2CCCCC2)o1)C(=O)Nc1ccc2ccccc2c1	-37.6*	106.4*	-7.6	-13.8	312.9*
CN(C)C(=O)CN1C(=O)NC(c2ccccc2)(c2ccccc2)C1=O	-6.3	1.2	5.3	0.3	0.8
O=C1CCN(CCc2ccccc2)CCN1CCSc1ccc(Br)cc1	-22.2	-0.4	-6.8	-2.7	9.3
CCOc1ccc(N/C(SCc2cccc([N+](=O)[O-])c2)=C(/C#N)C(N)=O)cc1	-13.6	-1.5	-6.3	1.1	0.5
CCOC(=O)Cc1csc(NC(=S)NC(=O)c2ccccc2)n1	8.5	7.9	-5.5	2.6	8.6
Cc1cccc(N2CCN(S(=O)(=O)c3c(C)[nH]c(C)c3C(=O)N3CCCCC3)CC2)c1C	-16.3	1.0	-10.7	30.3*	13.3
CN(C)c1ccc(-c2ccc([C@H]3[C@@H]4C=CCC[C@@]4(C)C(=O)N3Cc3ccccc3)c(F)c2)cc1	35.9	-0.1	-3.5	3.4	7.1
CCCCNC(=S)NC(=O)c1ccccc1Br	-32.8*	-0.5	-3.9	2.1	0.6
CCCCCc1cc(=O)oc2c(C(CCN3CCCC3)c3cc(OC)c(OC)c(OC)c3)c(OC)cc(OC)c12 (centres undefined)	-33.6*	-1.1	-12.7	0.7	37.1*
COC(=O)Cn1c(O)c(N=NC(=O)c2ccc3c(c2)OCO3)c2ccccc21	-34.9*	1.2	2.5	-3.1	0.4
Cc1cccc(CNC(=O)c2cnc3sc(N4CCOCC4)nn3c2=O)c1	16.2	-0.9	-6.5	29.8	1.3
CCOC(=O)c1c(S(=O)(=O)NCC(=O)Nc2ccc(C(C)=O)cc2)c(C)n(C)c1C	3.4	0.3	-3.4	2.3	-0.6
COc1ccccc1C(=O)N/N=C/C(C)=C/c1ccccc1	-63.6*	-0.3	-2.4	-5.2	7.3
Cc1ccc(NC(=O)Nc2nnc(N(C)Cc3ccccc3)s2)c(C)c1	-40.7*	-0.1	-0.1	-3.3	4.1
Cc1ccc(SCCN2CCN(CCc3ccccc3)CCC2=O)cc1	-38.4*	-0.5	-2.0	1.3	4.7
CCC(=O)Nc1ccc(CC)cc1-c1nc2ccccc2n(Cc2ccccc2)c1=O	-10.4	1.1	-1.8	2.9	2.1
SMILES	D1 antagonist	TRHR ag	D1 PAM	TRHR PAM	D1 ag
CC1CC(C)CN(C(=O)C2CCN(S(=O)(=O)c3ccc4c(c3)CC(C)N4C(=O)C3CC3)CC2)C1 (centres undefined)	-45.1*	-1.8	-11.3	-17.3	-1.4
O=C1NC(=Nc2ccc(O)cc2)S/C1=C/c1ccco1	-36.6*	0.6	-8.7	-3.2	-0.4
COc1ccccc1NC(=O)NNC(=O)c1ccc2ccccc2c1O	-35.6*	0.4	1.2	-2.2	6.5
COc1ccc(Cl)cc1S(=O)(=O)N1CCN(Cc2cccc(F)c2)CC1	-4.6	0.9	0.7	-2.1	3.9
Cc1noc(C)c1COC(=O)c1cccnc1Cl	-33.7*	0.1	-3.2	-2.6	4.1
CCN(CC)CCCNC(=O)c1c(C)oc2ncn(CC(C)C)c(=O)c12	-17.1	0.9	-0.2	-2.3	0.7
CCOc1cccc2sc(N(CCCN(C)C)C(=O)Cc3ccccc3)nc12	-1.2	7.1	0.8	1.4	36.8*
CC1(C)C2CC=C(/C=N/NC(=O)c3ccc(O)cc3)C1C2 (centres undefined)	-32.2*	0.2	-1.0	-7.0	2.9
CCN(CC)c1ccc(/C=C(/C#N)c2nc3ccc(C)cc3[nH]2)c(OC(C)C)c1	-21.6	82.8*	-2.1	15.7	100.0*
COC(=O)c1ccc(CSc2nc(C)nc3c2c(=O)n(C)c(=O)n3C)o1	-39.2*	-0.1	-3.3	-0.2	2.2
CC(/C=N/NC(=O)c1ccncc1)=C\c1ccccc1	-9.8	1.6	-1.7	-3.4	3.4
CCCS(=O)(=O)c1nc(S(=O)(=O)c2ccc(Cl)cc2)c(N2CCC(O)CC2)s1	-16.2	0.1	51.6*	-3.5	3.3
COc1ccc(Br)cc1CNC(=O)Cn1nc(C)n2c(cc3cc(F)ccc32)c1=O	1.6	-0.2	-4.2	3.3	0.3
CCOc1ccc(CCNC(=O)COC(=O)c2ccc(C)c([N+](=O)[O-])c2)cc1OCC	-46.9*	-1.4	0.2	3.9	2.7
CCCCOc1ccc(S(=O)(=O)Nc2cccnc2)cc1	-36.6*	0.5	-0.8	-3.1	23.0
CN(c1ccccc1)P(=O)(N(C)c1ccccc1)N(C)c1ccccc1	-10.8	-0.8	-2.8	-11.8	7.8
Cc1cccc(C)c1Nc1nnc(SCC(=O)NCc2cccs2)s1	-5.6	-1.0	-4.2	1.8	7.2
CCOc1ccc(NC(=O)CSc2nc3ccccc3nc2N2CCOCC2)cc1	9.7	-0.5	2.6	34.2*!	2.6
O=C(Nc1ccccn1)C1CCN(S(=O)(=O)c2ccc(Cl)cc2)CC1	1.5	0.1	1.2	-1.2	1.2
CC(C)(C)OC(=O)Cc1nnc(-c2cc3ccccc3[nH]2)o1	7.1	1.1	-0.9	-7.4	3.1
Cc1cc(NC(=O)Nc2ccc(Cl)c(Cl)c2)n(-c2ccccc2)n1	-44.3*	0.5	-0.2	-5.8	20.9
COc1cc(/C=C(/C#N)C(=O)c2c(C)[nH]c3ccccc23)ccc1OCC#N	-21.3	0.9	-6.0	4.9	3.5
Nc1ccc2cn[nH]c2c1	7.2	-0.6	5.8	-4.6	0.5
Cc1cc(C)cc(NC(=O)CCCCCN2C(=O)[C@@H]3Cc4ccccc4CN3C2=O)c1	-39.9*	1.2	-4.5	12.0	0.2
